A selection: hits, their analogues and other compounds. The true share with any hit is near 10%.
RORg inh = ROR gamma (mouse) transcription inhibition; P51450; actives 5.4% (n = 310,000); Drosophila S2 Gal4-RORgamma UAS-luciferase reporter, 20 h; Potency, µM (doses to about 53.6 µM), for the others: top-dose activity change, negative = inhibition, hits mostly inhibitors; note: % is set by controls: 0 for no effect and ±100 for the full control effect; nearly all actives have a fitted effect of over 60% in size
Target sequence (P51450 whole entry, looked up, the tested form may be a part): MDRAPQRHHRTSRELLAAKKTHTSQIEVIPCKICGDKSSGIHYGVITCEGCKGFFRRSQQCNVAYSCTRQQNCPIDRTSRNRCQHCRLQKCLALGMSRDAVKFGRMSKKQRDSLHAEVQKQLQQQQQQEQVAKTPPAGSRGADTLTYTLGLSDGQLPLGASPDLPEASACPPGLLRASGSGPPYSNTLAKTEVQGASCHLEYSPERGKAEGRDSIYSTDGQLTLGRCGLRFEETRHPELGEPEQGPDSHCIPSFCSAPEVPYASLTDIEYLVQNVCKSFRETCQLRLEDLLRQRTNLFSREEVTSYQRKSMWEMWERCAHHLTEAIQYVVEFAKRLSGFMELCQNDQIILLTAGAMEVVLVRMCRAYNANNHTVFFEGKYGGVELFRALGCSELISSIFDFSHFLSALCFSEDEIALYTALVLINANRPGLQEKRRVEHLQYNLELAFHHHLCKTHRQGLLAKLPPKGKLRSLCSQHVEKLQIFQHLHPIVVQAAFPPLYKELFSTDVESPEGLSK
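Using a luciferase readout, inhibitors were identified by reduced reporter activity in Drosophila cells coexpressing a copper-inducible Gal4–ROR gamma fusion and UAS-driven Photinus luciferase, incubated 20 hr after 700 uM copper sulfate.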
KB-V1 cytotox = kills drug-selected multidrug resistant KB-V1 cells. KB-V1 MDR cells viability, CellTiter-Glo, 72 h. Potency, µM (series often up to 46.1 µM), hits mostly cytotoxic. actives 3.4% (n = 400,000); note: % is set by controls: 0 for no effect and ±100 for the full control effect; nearly all actives have a fitted effect of over 60% in size
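In this primary screen, KB-V1 cells overexpressing P-gp are incubated with library compounds (lowest to highest concentration) for 72 h at 37 degrees C before a luminescent ATP viability read.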
VP16 counter = Gal4-VP16 reporter inhibition counter-screen. Potency, µM (highest dose often 53.6 µM), for the others: at the top dose activity, negative = inhibition, actives largely listed as inhibitors. actives 3.5% (n = 310,000). Drosophila S2 Gal4-VP16 UAS-luciferase, luminescence, 20 h;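 note: Gal4-VP16 expression switched on by copper sulfate through the metallothionein promoter; % is set by controls: 0 for no effect and ±100 for the full control effect; nearly all actives have a fitted effect of over 50% in size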
KB-3-1 cytotox = kills parental KB-3-1 adenocarcinoma cells. Potency, µM (series often up to 46.1 µM), usual class: cytotoxic. actives 1.4% (n = 400,000). KB-3-1 viability, CellTiter-Glo ATP luminescence, 72 h; note: % is set by controls: 0 for no effect and ±100 for the full control effect; nearly all actives have a fitted effect of over 60% in size
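Cells are dispensed, compounds pinned in, plates held at 37 °C for 72 h, then CellTiter-Glo is added and luminescence read after 10 minutes. Cell line: parental KB-3-1 in phenol-red-free DMEM, 10% FBS.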
SW480 rereplic = induces DNA re-replication in SW480 colon adenocarcinoma cells; SW480 DNA re-replication, Hoechst DNA content imaging, 48 h; Potency, µM (series often up to 46.1 µM), without a hit: top-dose re-replication activation, most hits filed as activators; actives 1.8% (n = 340,000); note: % of control where 0% means no effect; nearly all actives have a fitted effect of over 55% in size
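SW480 cells exposed to compounds for 48 hr at 37 C, 5% CO2, then Hoechst-stained 40 min. Nuclear DNA content imaged by fluorescence scanning (405 nm excitation, 500-530 nm emission); re-replication scored as increased high-intensity nuclei.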
MCF10A rereplic = DNA re-replication induction in MCF 10a cells; MCF 10A DNA re-replication, Hoechst nuclear intensity, 48 h; AID 624296; actives 2.9% (n = 350,000); Potency, µM (series often up to 46.1 µM), for inactives: at the top dose activity, positive = re-replication, most hits filed as activators; note: % of control where 0% means no effect; nearly all actives have a fitted effect of over 50% in size
* = called active by the depositor; i = inactive; ? = inconclusive; . = not tested or not shown; [ ] = another dose, or the depositor's remark. Calls come from the whole dose curve; as a rule, active = well fitted curve in the direction sought with a large enough effect; inconclusive = small, poorly fitted or top-dose-only effect, or another doubt; inactive = no such curve, though single readings can be large; an effect the other way counts as inactive or inconclusive. Potency is the fitted concentration of half-maximal effect.

SMILES	RORg inh	KB-V1 cytotox	VP16 counter	KB-3-1 cytotox	SW480 rereplic	MCF10A rereplic
CC1CCCC2(C1)NC(=S)N(c1ccccc1)N2 (configuration not stated)	13µM*	i	-9%	i	-6%	15%
COc1ccc(-n2c(-c3ccccc3)cc3c2CCCC3=O)cc1	?	12µM*	-1%	?	3%	?
Cc1ccc(S(=O)(=O)NC(=O)C2(C)CCN2C(=O)Cc2ccc(Cl)cc2Cl)cc1 (configuration not stated)	.	i	.	i	.	.
O=C(O)c1ccc(CN2C(=O)c3cccc4c([N+](=O)[O-])ccc(c34)C2=O)cc1	?	?	7.1µM*	?	5.8µM*	5.8µM*
CC(C)(Oc1ccc(Cl)cc1)C(=O)Nc1nc2ccc(S(C)(=O)=O)cc2s1	.	i	.	i	.	.
Cc1scc(C(=O)N2CCN(S(C)(=O)=O)CC2)c1-c1ccccc1	?	23µM*	3%	i	0%	-4%
NC(=O)COc1cc2oc(=O)c3c(c2cc1Cl)CCCC3	8%	8.2µM*	-5%	i	-7%	0%
O=C(CCc1ccccc1)N/N=C\c1cc2c(cc1Br)OCO2	?	?	?	i	3%	15%
Cc1ccc(-n2c(=O)c3oc4ccccc4c3n(Cc3ccccc3)c2=O)cc1C	.	i	.	i	.	.
O=C(NC1=NCCS1)c1cccc2ccccc12	11µM*	i	21%[10 µM]	i	2%	-2%
CCOc1cc(C(=O)Nc2ccc3c4c(cccc24)C(=O)N3CC)cc(OCC)c1OCC	-25%	9.2µM*	22%	i	-6%	19%
CCOC(=O)c1c(NC(=O)CSc2cn(CCNC(=O)c3ccc(OC)c(OC)c3)c3ccccc23)sc2c1CCC2	.	i	.	i	.	.
CCn1c(=O)c2cc(C(=O)N(C)c3cc(C)ccc3C)sc2c2ccccc21	.	i	.	i	.	.
CO/N=C\c1ccc(C(=O)N2[C@H](c3ccc(C)cc3)[C@@H](C)CC[C@H]2C(=O)OC)cc1	-1%[10 µM]	.	2%[10 µM]	.	.	.
NC(=O)CC(NC(=O)c1ccc(Br)cc1)c1ccc(N2CCCCCC2)c([N+](=O)[O-])c1 (configuration not stated)	2%	i	?	i	6%	?
CSc1cccc(NC(=S)Nc2cc(C)ccc2C)c1	11µM*	i	?	i	-1%	2%
CC(C)(Cc1ccc(O)cc1)NC(=O)CC(=O)N/N=C/c1ccc(Cl)cc1	5%	i	-4%	?	?	13µM*
CCOC(=O)C1=CCN(S(=O)(=O)c2ccccc2Cl)C1c1cccc(Br)c1 (configuration not stated)	.	?	.	i	.	.
Cc1cccn2c(=O)c3cc(C(N)=S)c(=N)n(CCCOC(C)C)c3nc12	-19%	i	-10%	?	0%	?
CCOC(=O)C1=C(CSc2nc(-c3ccccc3)ccc2C#N)OC(N)=C(C#N)C1c1ccc(OC)cc1 (configuration not stated)	32%	i	-21%	i	?	16µM*
COc1ccc(C(=O)CSc2nnc(NC(=O)C3CC(=O)N(c4ccccc4)C3)s2)cc1 (configuration not stated)	?	i	-7%	i	2.9µM*	6%
O=C(CSc1nnc(Cc2cccs2)n1Cc1ccco1)Nc1cc(Cl)cc(Cl)c1	22%	i	-13%	i	-1%	?
CCCCCCn1cc(CN2CC(N3CCN(Cc4ccccc4F)CC3)CS2(=O)=O)nn1 (configuration not stated)	.	i	.	?	.	.
O=S(c1ccc2ccccc2c1)c1cnns1 (configuration not stated)	11µM*	?	?	i	?	13µM*
Cc1ccc(S(=O)(=O)C=CS(=O)(=O)c2ccc(C)cc2)cc1	.	i	.	?	.	.
SMILES	RORg inh	KB-V1 cytotox	VP16 counter	KB-3-1 cytotox	SW480 rereplic	MCF10A rereplic
COc1cccc(C(=O)Nc2ccc3c(cc2=O)[C@@H](NC(C)=O)CCc2cc(OC)c(OC)c(OC)c2-3)c1	12%	i	-28%	2.9µM*	7.3µM*	5.8µM*
Cc1cccc(-n2nc(C(=O)c3ccco3)cc(-c3nc4ccccc4[nH]3)c2=N)c1	2.5µM*	i	5µM*	i	2%	-2%
Cn1ccc2c(N3CCCCCCC3)cc3c(c21)C1CCC3O1 (configuration not stated)	.	i	.	?	.	.
Cc1ccc(NC(=S)NC(NC(=O)c2ccccc2)C(Cl)(Cl)Cl)c(C)c1 (configuration not stated)	?	16µM*	?	?	4%	?
CC(=O)OC[C@@H]1O[C@@H](O/N=C2/C[C@@H](O)[C@@H](O)[C@@H]3[C@@H]4C(=O)N(c5cccc(Oc6ccccc6)c5)C(=O)[C@H]4CC[C@@H]23)[C@H](OC(C)=O)[C@H](OC(C)=O)[C@@H]1OC(C)=O	-2%[10 µM]	.	3%[10 µM]	.	.	.
O=C(Nc1ccc(N2CCN(C(=O)c3cccs3)CC2)cc1)c1ccc(F)cc1	21%	0.18µM*	4%	i	-11%	0%
CC1(C(=O)Nc2ccc(Cl)c(Cl)c2)CCN1Cc1ccccc1OC(F)F (configuration not stated)	.	i	.	?	.	.
Clc1ccc(Cn2ncc3c(N4CCN(c5ccccc5)CC4)ncnc32)cc1	.	i	.	?	.	.
CCOC(=O)/C=C1\SCC(=O)N1CC(=O)NC(c1ccccc1)c1ccccc1	41%	6.5µM*	-5%	i	5%	5%
CCOc1ccc(N(CCCCO)C(=S)NC(=O)c2ccc(C)c(Br)c2)cc1	2.5µM*	i	5.6µM*	i	-9%	18%
COC(=O)CC1[C@@]2(C)C[C@@]34OC5(C)OC6(CC[C@@]7(C)C(c8ccoc8)OC(=O)C(C(C)=O)C7[C@]6(O5)C(O)[C@@]3(O)C2O)[C@]14C (some centres not stated)	4%	.	-5%	.	.	.
COc1ccc(C(C(=O)NC2CCCCC2)N(C(=O)c2cccs2)c2ccc3c(c2)OCO3)cc1 (configuration not stated)	11%	i	-14%	i	4%	?
CCc1cc2ccc(OC)cc2nc1SCC(=O)Nc1cc(C)on1	0%	i	-27%	i	7%	13µM*
O=C(NC1CCCC1)c1ccc2c(c1)N(Cc1ccc(C(F)(F)F)cc1)C(=O)c1ccccc1S2	.	?	.	i	.	.
Cc1c(C(=O)NCc2ccc(C(C)C)cc2)sc(=O)n1Cc1cccc(F)c1	.	i	.	i	.	.
CN(C)c1ncc2nc(-c3cn(C)c4ccccc34)c(=O)n(C[C@H]3CCCO3)c2n1	-7%	.	-1%	.	.	.
CC(=O)OCC(NC(=O)C(Cc1ccccc1)NC(=O)OC(C)(C)C)C1OC(n2cc(C)c(=O)[nH]c2=O)C(OC(C)=O)C1OC(C)=O (configuration not stated)	-10%	.	-9%	.	.	.
CCN(C(=O)Cn1c(=O)n(-c2ccccc2)c(=O)c2ccc(C(=O)NCc3ccc4c(c3)OCO4)cc21)c1cccc(C)c1	.	i	.	i	.	.
Cc1ccc(S(=O)(=O)c2ccc([N+](=O)[O-])cn2)cc1	3.2µM*	9.2µM*	3.5µM*	6.5µM*	8%	?
Cc1cc(C(=O)CN2C(=O)c3ccccc3S2(=O)=O)c(C)n1CC1CCCO1 (configuration not stated)	2.2µM*	i	8.9µM*	i	-2%	0%
OCCN1CCN(c2cc(-c3ccc4ccccc4c3)nc3ccnn23)CC1	.	i	.	i	.	.
Cc1ccc(C)c(S(=O)(=O)N2CCCCC2CCNC(=O)C(=O)NCc2ccco2)c1 (configuration not stated)	.	9.2µM*	.	?	?	?
